Screening data: PubChem, several laboratories
Mcl-1 Bim block – disrupts Bim peptide binding to human Mcl-1 | Q07820 | Bead-based flow cytometry, Bim peptide-Mcl-1 binding | inhibition, % at 10 µM | hit rate 0.1% among 190,000; in the data active = inhibition above about 40%
Target sequence (Q07820 whole entry, looked up): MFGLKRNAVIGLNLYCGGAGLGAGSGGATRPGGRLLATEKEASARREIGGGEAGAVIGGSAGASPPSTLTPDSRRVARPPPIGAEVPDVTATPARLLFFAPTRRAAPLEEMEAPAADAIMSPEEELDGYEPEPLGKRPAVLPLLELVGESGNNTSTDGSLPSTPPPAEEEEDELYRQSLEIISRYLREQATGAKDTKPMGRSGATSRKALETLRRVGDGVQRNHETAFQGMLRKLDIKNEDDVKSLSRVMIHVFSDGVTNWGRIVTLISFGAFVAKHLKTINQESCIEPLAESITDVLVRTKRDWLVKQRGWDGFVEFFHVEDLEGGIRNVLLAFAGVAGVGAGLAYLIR
Mcl1-Noxa inh – disrupts binding of human Mcl-1 to Noxa peptide. inhibition, % at 21.7 µM. AID 1022. TR-FRET Mcl-1/Noxa peptide binding, 2 h. hit rate 1.5% among 220,000. Q07820;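 active = compounds that cut the protein-peptide binding signal by more than 50% relative to plate controls in a single-dose test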;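 also: His-tagged Mcl-1 with rhodamine Noxa BH3 peptide and terbium anti-His antibody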
14-3-3 Bad PPI – disrupts binding of bovine 14-3-3 zeta to phospho-Bad peptide. TR-FRET 14-3-3zeta/Dy647-pBad peptide displacement, 1 h. hit rate 0.71% among 220,000. AID 781. inhibition, % at 21.7 µM;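 active = inhibition above about 70%, limit read from the data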
Target sequence (P63103 whole entry, looked up): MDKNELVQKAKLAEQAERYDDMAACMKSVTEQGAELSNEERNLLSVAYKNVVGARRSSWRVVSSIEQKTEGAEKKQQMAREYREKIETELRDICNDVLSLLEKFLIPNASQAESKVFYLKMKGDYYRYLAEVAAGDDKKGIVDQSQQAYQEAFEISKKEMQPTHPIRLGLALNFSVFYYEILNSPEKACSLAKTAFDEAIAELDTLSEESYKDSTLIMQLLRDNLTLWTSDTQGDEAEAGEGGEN
Mcl1 Bid PPI – Mcl-1/Bid interaction inhibition | inhibition, % at 21.7 µM | Q07820 | hit rate 0.97% among 220,000 | TR-FRET Mcl-1/Bid-Dy647 peptide binding, 1536-well;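 active = compounds that cut the binding signal by more than half at the single screening dose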;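 also: His-tagged Mcl-1 with europium anti-His antibody binding Bid BH3 peptide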
Arbovirus inh – arbovirus infection inhibition; arbovirus infection cell-based antiviral screen; inhibition, % at 10 µM; hit rate 0.37% among 200,000; in the data active = inhibition above about 30%
A number is an active result; i = inactive; nt = no result given. The list is not random: actives were taken first. Their share in the collection is about 3%.

SMILES	Mcl-1 Bim block	Mcl1-Noxa inh	14-3-3 Bad PPI	Mcl1 Bid PPI	Arbovirus inh
CN(C)c1ccc(N/C(N)=N/c2nc(C(F)(F)F)cc(C(F)(F)F)n2)cc1	i	61	i	i	i
Cc1nn(C)cc1CN(C)Cc1ccc(OCC(O)CN2CCCCC2)cc1 (centres undefined)	i	i	i	i	34
COC(=O)[C@@]1(Cc2ccc(OC)cc2)[C@H]2c3cc(C(=O)N4CCCC4)n(CCn4cc([N+](=O)[O-])nc4C)c3C[C@H]2CN1C(=O)c1ccccc1	i	i	i	i	i
CCCN(Cc1cc(=O)[nH]c2ccccc12)C(=O)CC	nt	i	76.0	i	nt
CCN(CCS(=O)(=O)c1ccc(Cl)cc1)C(=O)Nc1ccc(Cl)cc1	nt	i	i	i	nt
C=CCN1C(=O)SC(Cc2cccc(OC)c2O)C1=O (centres undefined)	i	i	i	i	i
CN(CC1CCOCC1)C(=O)CC1C(=O)NCCN1Cc1ccc(-c2ccccc2)cc1 (centres undefined)	i	i	i	i	i
O=C(/C=C/c1ccco1)NC1=NCCS1	i	i	i	i	i
O=C(N/N=C/c1ccc(-c2ccc(Cl)c(C(=O)O)c2)o1)c1cc2c(ccc3ccccc32)o1	nt	110	i	96	nt
CCCCCc1nc2c(=O)[nH]c3ccccc3c2o1	i	77	i	i	i
O=C(Nc1ccc2oc(-c3cccnc3)nc2c1)c1ccco1	i	i	i	i	i
Cc1ccc(CNc2ccc(O)cc2)cc1	i	52	i	i	i
CS(=O)(=O)C1=NSC2=NC(=O)/C(=C\c3ccc(-c4ccccc4)o3)C(=N)N21	i	i	i	i	60
O=C(COc1ccc(Cl)cc1Cl)Nc1c(-c2cccs2)nc2ccccn12	i	51.8	i	i	i
O=[N+]([O-])c1ccc(N=Cc2sc3ccccc3c2O)cc1	i	i	i	i	i
C#CCOCCOCCOCCNc1nc(N2CCN(C(=O)[C@H](CCC(=O)O)n3cc(C(N)CC(C)C)nn3)CC2)nc(N2CCN(C(=O)[C@H](CCC(=O)O)n3cc(C(N)CC(C)C)nn3)CC2)n1 (some centres undefined)	i	i	i	67.2	i
COc1ccc(N(C(=O)CNC(=O)c2cccs2)C(C(=O)NCC2CCCO2)c2ccccc2)cc1OC (centres undefined)	i	i	i	i	i
CCCc1cc2c(OC(=O)CC)c(-c3ccc(C(=O)OCC)o3)c(=O)oc2cc1OC	i	i	i	i	58.5
CCOC(=O)c1sc(/N=C/c2ccc(O)cc2O)cc1C	i	57	i	i	i
O=C(COC(=O)c1cnccn1)NCc1ccc2c(c1)OCO2	i	i	i	i	i
O=C(C[n+]1ccn(CCCNP2(=O)C=C(c3ccccc3)OC(c3ccccc3)=C2)c1)c1cccs1	i	i	i	i	i
Cc1ccc(C2=NN=C(NC(=O)CSc3nnc4c5ccccc5n(C)c4n3)SC2)cc1	i	63	i	i	i
CCOC(=O)c1cnc(SCc2nc(N)nc(Nc3ccc(F)cc3)n2)nc1N	i	i	i	i	i
CCOCCCNCC(=O)Nc1ccccc1N1CCOCC1	i	i	71	i	i
C=C(C)C(=O)Nc1cccc(C2=NOC3(C2)C[C@@H](C(N)=O)N(C(=O)/C=C/C=C/C)C3)c1 (some centres undefined)	nt	97	i	i	nt
SMILES	Mcl-1 Bim block	Mcl1-Noxa inh	14-3-3 Bad PPI	Mcl1 Bid PPI	Arbovirus inh
COc1ccc(CN2CCCC(C(=O)N3CCCC3)C2)cc1 (centres undefined)	i	i	i	i	i
COc1ccc(N2CCC(CNC(=O)Nc3cccc(OC)c3)C2)cc1 (centres undefined)	i	89	nt	i	i
CN(CC(=O)Nn1cnnc1)S(=O)(=O)c1ccccc1	i	i	73.2	i	i
Cn1c(-c2cc3c(C(F)(F)F)nn(C)c3s2)n[nH]c1=S	i	i	i	i	i
CCN1CCN(c2cc(C)c3cc(NC(=O)c4ccc(Br)o4)ccc3n2)CC1	i	i	i	i	i
N#C/C(=C\c1ccc(/C=C(/C#N)c2nn(CCO)c(N)c2C#N)cc1)c1nn(CCO)c(N)c1C#N	i	58	i	62	i
Clc1ccccc1-c1nnc2n1CCCCC2	nt	i	i	i	nt
O=C(Nc1ccccc1)Nc1ccc(Br)c(Cl)c1	i	i	i	i	i
O=C(CN1C(=O)CSc2ccc(S(=O)(=O)N3CCOCC3)cc21)NCc1cccnc1	i	54.5	i	i	i
O=C(OCC(=O)N1CCc2ccccc21)c1ccccn1	i	i	i	i	i
CCOc1nnnc2c1sc1nc(N3CCOCC3)c3c(c12)CCCC3	i	i	i	i	i
O=C(CCCCN1CCCCC1)c1ccc2c(c1)Cc1ccccc1-2	i	i	i	i	i
C/C(=N/NC(=O)c1cc2ccccc2cc1O)C1C(=O)c2ccccc2C1=O	i	92	i	i	i
COc1nc(OC)nc(N2CCC(C(=O)NCc3cccs3)CC2)n1	i	i	84.1	i	i
Cc1ccc(NC(=O)c2cc(-c3ccc(C)o3)nc3ccccc23)cc1	i	i	i	i	i
OCCC1CN(Cc2ccon2)CCN1Cc1ccccc1 (centres undefined)	i	i	i	i	i
NC(=O)C1CCN(C2=C(Cl)C(=O)c3ccccc3C2=O)CC1	i	88	i	i	i
O=C(NCc1ccccc1)c1ccc(CS(=O)(=O)Cc2ccccc2F)o1	i	i	i	i	i
CC(C)Nc1ccc(Nc2ccnc3cc4ccccc4cc23)cc1	nt	68	i	i	nt
CCOC(=O)CC1COCCN1Cc1cn(C)nc1-c1ccccc1F (centres undefined)	i	i	i	i	i
C/C(N)=C(/C#N)C(=O)CSc1nnc(Nc2c(C)cccc2C)s1	i	72	i	i	i
CC(C)Sc1cc(N2CCOCC2)nc(-c2ccc(Cl)cc2)n1	i	i	i	i	i
COc1ccc(OC)c(S(=O)(=O)Nc2ccc(Oc3ccccc3)cc2)c1	i	i	i	i	i
Cc1ccc(NC(=S)NCc2ccc(S(N)(=O)=O)cc2)cc1Cl	i	i	i	i	i
Cc1ccc(SCc2cc(=O)[nH]c(/N=C(\N)Nc3ccc(C)c(C)c3)n2)cc1	i	i	i	i	i
SMILES	Mcl-1 Bim block	Mcl1-Noxa inh	14-3-3 Bad PPI	Mcl1 Bid PPI	Arbovirus inh
C#CCOCCOCCOCCNc1nc(N2CCN(C(=O)[C@H](CCC(=O)O)n3cc(C(N)CO)nn3)CC2)nc(N2CCN(C(=O)[C@H](Cc3ccc(O)cc3)n3cc(C(N)CC(C)C)nn3)CC2)n1 (some centres undefined)	i	i	i	i	i
Cc1ccc(NCc2nnc(SCC(=O)N3c4ccccc4Sc4ccccc43)o2)c(C)c1	i	i	i	i	i
COc1ccccc1C(=O)N1CCN(C2CCN(Cc3ccccc3)CC2)CC1	i	i	84	i	i
CC1=NNC(=O)C1CC(=O)N/N=C(\C)c1ccco1 (centres undefined)	i	112	i	i	i
COc1ccc(/C=N/NC(=O)c2cc(O)c(O)c(O)c2)cc1Cn1cc([N+](=O)[O-])cn1	i	93	i	i	i
COc1cccc(C(=O)Nc2cc(Cl)c(O)c(Cl)c2)c1	nt	98	i	i	nt
Cn1c(=O)c2c(nc(N3CCCCCC3)n2CC(O)COc2ccccc2)n(C)c1=O (centres undefined)	i	i	72	i	i
O=C(Cc1coc2cc3c(cc12)CCC3)OCc1cc(=O)n2c(n1)sc1ccccc12	i	51.3	i	i	i
COc1ccc(-c2nnc(-c3ccc(Br)o3)o2)cc1OC	i	i	i	i	34
O=C(NC1CCCCC1)N(C1=NCCCCC1)c1ccc(Br)cc1	i	i	i	i	i
Cc1ccc(-n2nc(C)c(NC(=O)CCl)c2C)cc1	i	i	i	i	34.8
c1ccc(CNc2nc(NCc3ccccc3)c3ccccc3n2)cc1	nt	60	i	i	nt
CC(O)[C@H]1CNC(=O)C(=O)N1CC(C)(C)C (some centres undefined)	nt	i	i	i	nt
